Some test systems named below: DU-145 prostate; K-562 leukemia; MALME-3M melanoma; MDA-MB-231 breast; RXF 393 renal; SF-268 CNS; SF-295 CNS; SF-539 CNS; UACC-257 melanoma; M14 melanoma.
What all share (experiment): NCI-60 one-dose screen, 48 h (100 = growth as untreated, 0 = no growth, -100 = all killed)
Settings in all cases: 10 µM unless noted

SMILES strings stand for the structures. About 83,000 compounds went through this panel and 20% of them were active in at least one assay; those are over-represented in the sample as a whole.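 Method: cells in 96-well plates; compound added at one concentration; 48 h incubation; percent growth measured; values under 10 scored active.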 Unmarked numbers belong to inactive results. Active and inactive are the calls of the source.

Regarding `CS(=O)(=O)Nc1cccc(-n2cnc3cc(-c4ccc(O)cc4)ccc32)c1`, the growth with DU-145 prostate is 29.2%; in the assay with K-562 leukemia it was 18%; in the assay with MALME-3M melanoma it was 27.3%; with MDA-MB-231 breast it was 49.3%; in the assay on RXF 393 renal, -14.2% (active); in the assay on SF-268 CNS it was 50.3%. Besides, the growth with SF-295 CNS is 32%; with SF-539 CNS, 0.311% (active); with UACC-257 melanoma, 70.5%; in the assay on M14 melanoma, 26.2%.

As to `COc1ccc(-c2nc3ccccc3n2CC(=O)N=Nc2c(O)[nH]c3ccc(OC)cc23)cc1`, the growth was 3.7% (active) in the assay on DU-145 prostate; 32.5% in the assay with K-562 leukemia; 30.6% with MALME-3M melanoma; 66.5% with MDA-MB-231 breast; 10.6% in the assay with RXF 393 renal; 77.5% in the assay with SF-268 CNS. The growth was 104% in the assay with SF-295 CNS, -34.7% (active) with SF-539 CNS, 60.8% in the assay on UACC-257 melanoma and 64.5% with M14 melanoma.

As to `COc1cc(C2CC(c3ccc(Cl)cc3)=Nc3c(N)nc(N)nc3N2)ccc1Oc1nc(Nc2ccc(F)cc2)nc(N(C)C)n1` (stereo not given), the growth in the assay on DU-145 prostate is 60%; with K-562 leukemia, 8.16% (active); in the assay with MALME-3M melanoma, 54.1%; with MDA-MB-231 breast, 23.8%; in the assay on RXF 393 renal, -4.44% (active); in the assay on SF-268 CNS, 52.2%. The growth in the assay with SF-295 CNS is 53.3%; in the assay on SF-539 CNS it was 63.7%; with UACC-257 melanoma it was 47.9%; in the assay on M14 melanoma, 43.2%.

Take `NC(=O)c1ccc(-c2ccc3ncnc(N4CCc5cc(F)c(Cl)cc54)c3c2)cn1`: the growth was 49.5% with DU-145 prostate; 34.7% in the assay with K-562 leukemia; 78.9% in the assay with MALME-3M melanoma; 49.3% with MDA-MB-231 breast; 40.9% with RXF 393 renal; 95.6% in the assay on SF-268 CNS. For the same compound, the growth in the assay with SF-295 CNS is 79.4%; in the assay with SF-539 CNS, 63%; in the assay on UACC-257 melanoma, 110%; in the assay with M14 melanoma, 70.2%.

As to `COc1ccc(NC(=O)Cn2c(/C=C/c3ccc([N+](=O)[O-])cc3)nc3ccccc3c2=O)cc1`, the growth in the assay on DU-145 prostate was 88.8%; in the assay on K-562 leukemia, 120%; in the assay on MALME-3M melanoma it was 72.4%; in the assay on MDA-MB-231 breast, -18.4% (active); with RXF 393 renal, -57.8% (active); with SF-268 CNS, 64.9%. The growth was 56.3% with SF-295 CNS, 30.3% in the assay on SF-539 CNS, 86.3% in the assay with UACC-257 melanoma and 69.5% in the assay on M14 melanoma.

`O=C(N/N=C/c1ccc(B(O)O)s1)c1[nH]c2ccc(Br)cc2c1-c1ccccc1`: the growth in the assay on DU-145 prostate is -56.4% (active); with K-562 leukemia, 2.64% (active); in the assay with MALME-3M melanoma it was -96.2% (active); with MDA-MB-231 breast, -88.1% (active); in the assay on RXF 393 renal it was -94.3% (active); in the assay on SF-268 CNS, -37.2% (active). The growth with SF-295 CNS is -98.1% (active); in the assay with SF-539 CNS, -98.8% (active); in the assay with UACC-257 melanoma, -77.4% (active); with M14 melanoma, -67.4% (active).

On to `COc1cc(NC(=O)CSc2nnc(-c3ccc(-c4nc5ccc(Cl)cc5[nH]4)cc3)o2)cc(OC)c1OC`, for which the growth was 96% with DU-145 prostate; 29.5% in the assay with K-562 leukemia; 18.1% with MALME-3M melanoma; 60.2% in the assay on MDA-MB-231 breast; 25.8% in the assay on RXF 393 renal; 52.9% with SF-268 CNS. For the same compound, the growth in the assay on SF-295 CNS was 65%; in the assay with SF-539 CNS it was 24.1%; in the assay with UACC-257 melanoma, 67.2%; with M14 melanoma, 33.5%.

For `Oc1cncc(-c2ccc3ncnc(N4CCc5cc(F)c(Cl)cc54)c3c2)c1`, the growth is 49% in the assay on DU-145 prostate; 65% with K-562 leukemia; 70.8% with MALME-3M melanoma; 46.5% in the assay with MDA-MB-231 breast; 46.4% with RXF 393 renal; 45.1% in the assay with SF-268 CNS. In addition, the growth in the assay with SF-295 CNS was 57.6%; in the assay with SF-539 CNS, 56%; in the assay with UACC-257 melanoma, 90.9%; in the assay on M14 melanoma, 78%.

For the compound `CCOC(=O)/C(F)=C/C1CC1C1CCN(C(=O)OC(C)(C)C)CC1` (stereo not given), the growth in the assay with DU-145 prostate is 73.2%; with K-562 leukemia it was 76.1%; with MALME-3M melanoma it was 94%; with MDA-MB-231 breast, 99.3%; in the assay on RXF 393 renal, 105%; with SF-268 CNS, 98.6%. Also, the growth in the assay on SF-295 CNS was 99.3%; in the assay on SF-539 CNS, 103%; in the assay on UACC-257 melanoma, 111%; with M14 melanoma, 106%.

For `Cc1ccc(C(=O)Nc2cc(-n3ccnc3C)cc(C(F)(F)F)c2)cc1C#Cc1cnc2cccnn12`, the growth was 18.6% with DU-145 prostate; -3.69% (active) in the assay on K-562 leukemia; -35.6% (active) in the assay on MALME-3M melanoma; -37.5% (active) in the assay with MDA-MB-231 breast; -54.6% (active) in the assay on RXF 393 renal; 25.7% in the assay with SF-268 CNS. Also, the growth in the assay with SF-295 CNS was -60.9% (active); with SF-539 CNS, -81.8% (active); with UACC-257 melanoma it was 3.43% (active); in the assay with M14 melanoma, -20% (active).

As to `CNc1nc2ccccc2n2c(-c3ccc(O)c(O)c3)cnc12`, the growth in the assay on DU-145 prostate is 2.32% (active); with K-562 leukemia, 11.1%; in the assay with MALME-3M melanoma it was 16%; with MDA-MB-231 breast it was 20.9%; with RXF 393 renal, -4.31% (active); in the assay with SF-268 CNS, 5.12% (active). Further, the growth in the assay with SF-295 CNS was 11%; in the assay with SF-539 CNS it was -43% (active); with UACC-257 melanoma, 57.1%; with M14 melanoma it was -1% (active).

For the compound `Cc1cccc(C)c1Nc1nnc(-c2c[nH]c3ccccc23)o1`, the growth with DU-145 prostate is 107%; in the assay on K-562 leukemia, 98.4%; with MALME-3M melanoma it was 78.4%; in the assay with MDA-MB-231 breast it was 79.1%; in the assay on RXF 393 renal, 108%; with SF-268 CNS, 104%. Besides, the growth is 96% in the assay on SF-295 CNS, 94.1% in the assay on SF-539 CNS, 95.7% in the assay on UACC-257 melanoma and 102% with M14 melanoma.

On to `CN1C(=O)/C(=C\C(=O)c2cc3ccccc3oc2=O)c2ccccc21`, for which the growth in the assay with DU-145 prostate is 71.1%; with K-562 leukemia it was 25.6%; with MALME-3M melanoma it was 43.2%; in the assay on MDA-MB-231 breast, 58.7%; with RXF 393 renal, 30.5%; in the assay on SF-268 CNS it was 77.4%. Further, the growth is 97.3% with SF-295 CNS, 54% in the assay with SF-539 CNS, 91.9% with UACC-257 melanoma and 58.7% with M14 melanoma.

The values above are taken from PubChem BioAssay (NCI).
